The structures appear in SMILES notation. Compounds without any hit were thinned out: in the full panel of roughly 83,000, 20% have a hit.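 Assay: single dose, 48 h. Readout: percent growth (0 = no net growth; negative = cell death). Active: <10.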 A number with no mark means an inactive call. Calls of active or inactive are those of the source.

Holding throughout (experiment): NCI-60 one-dose screen, 48 h (100 = growth as untreated, 0 = no growth, -100 = all killed)
What all share (settings): 10 µM unless noted

The subject of assay [1] is NCI-H23 lung.
Assay [2] deals with NCI-H226 lung.
For assay [3], the system named is NCI-H322M lung.
Assay [4] relates to HOP-62 NSCLC.
For assay [5], the system named is NCI-H460 lung.
In assay [6] the test system is 786-0 renal.
In assay [7] the test system is MDA-MB-231 breast.
In assay [8] the test system is SF-268 CNS.
Assay [9] deals with SF-539 CNS.
Assay [10] concerns M14 melanoma.
Assay [11] relates to U251 CNS.
For assay [12], the system named is PC-3 prostate.
Assay [13] concerns UACC-62 melanoma.
Assay [14] concerns SK-MEL-28 melanoma.
Assay [15] deals with UO-31 renal.
The test system of assay [16] is OVCAR-3 ovarian.
The test system of assay [17] is SW-620 colon.
Assay [18] relates to MCF7 breast.
Assay [19] concerns HCT-116 colon.
The subject of assay [20] is KM12 colon.

Regarding `O=C1C=CC(=O)C2C1C1(Cl)C(Cl)=C(Cl)C2(Cl)C1(Cl)Cl` (centres undefined), the growth is 58% in assay [1]; 56.9% in assay [2]; 77.2% in [3]; 63.5% in [4]; 57.5% in [5]; 73.9% in assay [6]. Also, the growth in assay [7] is 44.8%; in assay [8], 47.6%; in assay [9], 62.5%; in assay [10], 44.4%; in [11] it was 60.8%; in assay [12], 44.3%. Further, the growth was 46.1% in assay [13]; 67.7% in [14]; 44.9% in [15]; 44.3% in [16]; 64.7% in assay [17]; 47% in [18]. The values for the growth in [19] and in assay [20] were 36.3% and 38.9%, respectively.

On to `CCOCC1(CCc2ccccc2)C(=O)NC(=S)NC1=O`, for which the growth in assay [1] was 94%; in assay [2], 106%; in assay [3], 114%; in [4] it was 104%; in assay [5], 113%; in [6] it was 102%. In addition, the growth in [7] is 100%; in assay [8] it was 102%; in [9], 99.9%; in assay [10] it was 105%; in [11], 101%; in assay [12], 104%. Also, the growth in assay [13] was 104%; in assay [14], 117%; in assay [15] it was 84%; in assay [16], 117%; in [17], 109%; in [18] it was 103%. For the same compound, the growth is 101% in [19] and 110% in assay [20].

Turning to `COc1ccccc1N1CCN(CCc2c[nH]c3cc4c(cc23)OCO4)CC1`, the growth in assay [1] was 71.9%; in assay [2], 79.3%; in assay [3], 72.1%; in assay [4], 63.2%; in [5], 51.6%; in [6] it was 79%. Moreover, the growth was 79.8% in assay [7]; 91.6% in assay [8]; 77.8% in assay [9]; 68.9% in [10]; 85.4% in assay [11]; 58.4% in assay [12]. Besides, the growth in [13] was 69.2%; in assay [14], 94.2%; in [15] it was 33.2%; in assay [16], 91.2%; in assay [17], 88.6%; in assay [18], 78.7%. Also, the growth in assay [19] is 42.5%; in assay [20], 84%.

For `COc1cc(N(CCCl)CCCl)ccc1C=Nc1ccccc1C(=O)O`, the growth was 101% in assay [1]; 94.7% in assay [2]; 95.7% in assay [3]; 110% in [4]; 81.1% in assay [5]; 110% in assay [6]. Also, the growth in [7] was 96.8%; in assay [8] it was 103%; in [9], 102%; in assay [10] it was 98.2%; in assay [11], 95.8%; in assay [12] it was 90.3%. In addition, the growth in [13] is 96.4%; in assay [14] it was 94.3%; in assay [15], 78.5%; in assay [16], 97.8%; in [17] it was 91.6%; in [18] it was 93.7%. Also, the figures for the growth in [19] and in [20] were 108% and 71.1%, respectively.

For `O=[N+]([O-])c1ccc(/C=C/C=C/c2ccc(S(=O)(=O)F)cc2)c(Cl)c1`, the growth in [1] was 96.4%; in assay [2], 99.8%; in assay [3], 94.7%; in assay [4], 99.9%; in [5], 107%; in assay [6] it was 97.5%. Also, the growth in [7] is 99.3%; in assay [8] it was 96.1%; in assay [9], 104%; in [10] it was 100%; in assay [11], 96.2%; in assay [12] it was 91.8%. Also, the growth in [13] was 94.9%; in assay [14] it was 98.6%; in assay [15], 79.2%; in [16], 109%; in [17], 104%; in assay [18] it was 102%. Besides, the growth was 106% in assay [19] and 97.1% in assay [20].

Take `O=C1NC(=O)C(=Cc2cn(Cc3ccccc3)c3ccccc23)C(=O)N1`: the growth in [1] is 93.2%; in [2], -68.9% (active); in assay [3] it was 81.7%; in assay [4], 73.9%; in assay [5] it was 29.9%; in assay [6], 104%. Also, the growth in [7] was 84.9%; in assay [8], 90.8%; in assay [9], 89.1%; in assay [10] it was 99.5%; in [11] it was 84.1%; in [12], 84.2%. The growth in assay [13] is 40.6%; in assay [14], 98%; in [15] it was 71.7%; in [16], 72.6%; in assay [17], 83.6%; in assay [18], 85.9%. The results for the growth in [19] and in assay [20] were 86.1% and 99.5%, respectively.

As for `COc1ccc(C2SCC(=O)Nc3c2c(C)nn3-c2nc3ccc(C)cc3s2)cc1O` (centres undefined), the growth in [1] is 55.3%; in assay [2] it was 67.6%; in [3], 56.3%; in [4], 38.3%; in assay [5], 15.7%; in [6] it was 58.4%. Also, the growth was 36% in assay [7]; 44.8% in [8]; 31% in assay [9]; 31.3% in [11]; 19.9% in assay [12]; 40.2% in assay [13]. For the same compound, the growth was 51.1% in assay [14]; 28.4% in assay [15]; 5.66% (active) in assay [16]; 28.1% in assay [17]; 15.4% in assay [18]; 34.1% in assay [19]. Moreover, the growth in assay [20] was 16.2%.

Turning to `CCCCCCCCCCOc1ccc(C(=O)Oc2ccc(CSP3(=O)OCC4OC(n5ccc(=O)[nH]c5=O)C(F)C4OP(=O)(O)OCC4OC(n5cnc6c(N)ncnc65)C(F)C4O3)cc2)cc1` (centres undefined), the growth was 103% in [1]; 75.5% in assay [2]; 84.8% in assay [3]; 111% in [4]; 108% in assay [5]; 98.6% in assay [6]. Further, the growth is 111% in assay [7]; 104% in [8]; 23.1% in assay [9]; 90.7% in assay [10]; 104% in assay [11]; 103% in assay [12]. For the same compound, the growth in assay [13] was 111%; in [14], 113%; in [15], 98.5%; in assay [16], 97.6%; in assay [17], 115%; in assay [18], 95.5%. Besides, the growth was 79.9% in assay [19] and 103% in [20].

The values are drawn from PubChem BioAssay (NCI).
